Inconclusive results are not listed. Calls of active or inactive are those of the source. Calls follow the shape of the dose curve; as a rule, active = well fitted inhibition curve with a large enough effect; inconclusive = small, poorly fitted or top-dose-only effect; inactive = flat fitted curve, though single readings scatter.

For the assay, the target named is Phospholipid hydroperoxide glutathione peroxidase GPX4 (Homo sapiens) (UniProt P36969). The assay is described as follows: Primary qHTS Assay for Inhibitors of Recombinant Selenoprotein Glutathione Peroxidase 4 (GPX4) (AID 1845192). Also: nearly all actives have a fitted effect of over 65% in size. As to conditions: recombinant GPX4, GR-coupled NADPH fluorescence, 15 min; series mostly up to 50 µM; activity change, negative = inhibition: at the top concentration. From the text: Assay Provider: Elias S.J. Arner MD PhD.
Phospholipid hydroperoxide glutathione peroxidase GPX4 (Homo sapiens), sequence (P36969 whole entry, looked up): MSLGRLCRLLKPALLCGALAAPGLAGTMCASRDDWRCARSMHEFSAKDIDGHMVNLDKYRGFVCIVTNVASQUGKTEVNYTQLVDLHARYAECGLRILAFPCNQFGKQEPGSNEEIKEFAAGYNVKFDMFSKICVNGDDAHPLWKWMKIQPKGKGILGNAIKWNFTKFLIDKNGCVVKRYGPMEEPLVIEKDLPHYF
Department of Medical Biochemistry and Biophysics
Karolinska Institutet, Solna, Stockholm, Sweden
Selenoprotein glutathione peroxidases (GPX), like the ubiquitously expressed GPX1 and the ferroptosis modulator GPX4, enact their antioxidant activities by reducing hydroperoxides using glutathione. […] GPX1 and GPX4 inhibitors have thus shown promise as anti-cancer agents. Existing inhibitors are often promiscuous, or modulate GPX activity only indirectly, so novel direct inhibitors identified through screening against GPX1 and GPX4 could be valuable. Here, we developed optimized glutathione reductase (GR)-coupled GPX assays for the biochemical high-throughput screen (HTS) of almost 12,000 compounds with known mechanisms of action. Initial hits were triaged using a GR counter-screen, assessed for isoform specificity using a separate GPX2 assay, and were assessed for general selenocysteine-targeting activity using a thioredoxin reductase (TXNRD1) assay. With this suite of assays, we identified novel GPX1/GPX2- and GPX4-specific inhibitors and can here present a validated pipeline for future discovery research for selenoprotein-targeting agents.
SEQUENCE No. (e.g., 1, 2, 3, etc.); […] (e.g., Cells, Incubation, Reagent, etc.); VALUE; DESCRIPTION.
1; Reagent 1; 3 uL; 333.33 nM GPx4 enzyme or no enzyme control in 1536-well, black, solid Greiner assay plate.
2; Compound; 25 nL; Kalypsis pin tool (Wako USA) equipped with a 1536-well pin head.
3; Incubation; 30 min; room temperature.
4; Reagent 2; 1 uL; 500 nM GR, 5 mM GSH, 2.5 mM NADPH solution
5; Reagent 3; 1 uL; 2.5 mM CHP in 50% EtOH.
6; Detection; Fluorescence; ViewLux microplate reader, excitation 340 nm and emission 450 nm.
7; Incubation; 15 min; room temperature.
8; Detection; Fluorescence; ViewLux microplate reader, excitation 340 nm and emission 450 nm.
NOTES (numbers refer to Sequence numbers above)
1. 3 µL of 333.33 nM GPX4 and 0.016% BSA in assay buffer (50 mM Tris-HCl, 2 mM EDTA (pH 7.5), 150 mM NaCl) was added to columns 3-48 of 1536-well plates using a BioRAPTR Flying Reagent Dispenser (Let's Go Robotics (LGR), Carlsbad, CA). A no-enzyme control (0.01% BSA in TES assay buffer) was added to columns 1-2.
2. 25 nL, library and DMSO controls were added to each well with a pin tool (Kalypsys).
3. The assay plates were incubated for 30 minutes at room temperature.
4. 1 µL of master mix (500 nM glutathione reductase (GR), 5 mM reduced glutathione (GSH), 2.5 mM NADPH in assay buffer) was added.
5. 1 µL of cumene hydroperoxide (CHP) ([2.5 mM] in 50% EtOH) was then added within 5 minutes to initiate the reaction. Final concentrations were: 200 nM GPX4, 1 mM GSH, 0.5 mM CHP, 0.5 mM NADPH, 100 nM GR, 0.01% BSA.
6. Initial fluorescence readout (t=0) at 340/450 nm was measured using a ViewLux multimodal detector (PerkinElmer, Waltham, MA).
8. Endpoint fluorescence readout (t=15) at 340/450 nm was measured 15 min after room temperature incubation.
Regarding `O=C(Cc1cccs1)NC1C(=O)N2C(C(=O)[O-])=C(C[n+]3ccccc3)CSC12` (stereo not given), the “activity change, negative = inhibition” value is -22.6% (inactive).

In the case of `C[C@@H]1CCC[C@H](C)N1NC(=O)c1ccc(Cl)c(S(N)(=O)=O)c1`, the outcome was inactive.

With `CN(C)CC/C=C1\c2ccccc2CSc2ccccc21`, the outcome was inactive.

Take `CCC(=O)O[C@@H]1CC(=O)O[C@H](C)C/C=C/C=C/[C@@H](O)[C@H](C)C[C@H](CC=O)[C@H](OC2O[C@H](C)[C@@H](O[C@H]3C[C@@](C)(O)[C@@H](OC(=O)CC)[C@H](C)O3)[C@H](N(C)C)[C@H]2O)[C@H]1OC` (stereo not given in full): the outcome was inactive.

As for `CC(C)(S)[C@H](N)C(=O)O`, the outcome is “inactive [at 4.52 µM]”.

With `CC1(C)SC2C(NC(=O)Cc3ccccc3)C(=O)N2C1C(=O)O` (stereo not given), the “activity change, negative = inhibition” value was -9.85% (inactive).

Consider `CC12CC[C@@H]3c4ccc(OS(=O)(=O)O)cc4CC[C@H]3C1CCC2=O` (stereo not given in full), for which the outcome was inactive.

Take `CN1C(CC(=O)c2ccccc2)CCCC1CC(O)c1ccccc1` (stereo not given): the “activity change, negative = inhibition” value was -19% (inactive).

`CC(C)N1CCN(c2ccc(OC[C@@H]3CO[C@@](Cn4cncn4)(c4ccc(Cl)cc4Cl)O3)cc2)CC1`: the “activity change, negative = inhibition” value is 2.69% (inactive).

As to `C[N+](C)(C)CC(O)CC(=O)O` (stereo not given), the “activity change, negative = inhibition” value was 0.0033% (inactive).

The values are drawn from PubChem BioAssay (NCATS).
